Assay outcomes as filed in PubChem BioAssay.
Dicer processing: human Dicer pre-microRNA cleavage inhibition | Q9UPY3 | cat-ELCCA pre-miR-21 Dicer processing, chemiluminescence; active compounds read high | z-score at 25 µM | 47,000 tested, 6% active | AID 1347074; in the data active means z-score above about 3, passing the limit was not always enough;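 further: plate controls were vehicle for no effect and no enzyme for full effect; higher signal means more uncleaved substrate so more Dicer inhibition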
The depositor's hits bear a star. Only a selection was taken, and hits are over-represented in it overall.

SMILES | Dicer processing
OCC1OC(Nc2ccc(Cl)cc2)C(O)C(O)C1O (stereo not drawn) | 3.4*
C/C(=N\Nc1c(Cl)cc(Cl)cc1Cl)c1ccc(C#CC(C)(C)O)s1 | 3.2*
Cc1ccccc1Cn1c(-c2cncs2)nc2ccccc21 | 0.83
O=C(c1cnc2cc(-c3ccccc3)nn2c1)c1ccccc1O | -1.5
COc1ccc(C2=NN3C(C2)c2ccccc2OC3c2ccncc2)cc1OC (stereo not drawn) | 1.2
O=C(c1ccc([N+](=O)[O-])cc1)c1ccc2c(c1)CCC2 | 3.6*
CC(=O)Nc1ccc(S(=O)(=O)Oc2c(Cl)cc(C)cc2Cl)cc1 | 4.5*
c1ccc(-c2noc(CSc3nnc(-c4ccco4)n3-c3ccccc3)n2)cc1 | 0.44
Clc1ccc(-c2noc(C3CCc4ccccc4O3)n2)cc1 (stereo not drawn) | -0.33
NNC(=O)Nc1ccc(C(F)(F)F)cc1Cl | 0.71
Cc1ccc(C(=O)CC2(O)C(=O)Nc3ccccc32)cc1 (stereo not drawn) | -0.4
O=C(CCSc1nnc(NC(=O)Cn2c(=O)sc3ccccc32)s1)Nc1ccccc1 | 2.3
Cc1cc(C)nc(SCC(=O)c2c(C)[nH]c3ccccc23)n1 | 2.9
c1ccc(C2CN(Cc3ccco3)C(c3ccccc3)O2)cc1 (stereo not drawn) | 3.5*
CSc1nn(-c2ccccc2)cc1/C(N)=N/O | 6*
Cc1ccc(C2CC(C(F)(F)F)n3ncc(C(=O)N(C)C4CCCCC4)c3N2)cc1 (stereo not drawn) | -0.05
COC(=O)c1sc(C(C)(C)C)cc1NC(=O)C(Cl)(Cl)Cl | -0.33
O=c1c(Cc2ccccc2)c(O)c2cccc3c4ccccc4n1c23 | -1.5
FC(F)(F)c1cnc(NCCNc2cnc3ccccc3n2)c(Cl)c1 | -1.2
CCOC(=O)CNC(=O)c1ccc([N+](=O)[O-])o1 | 2.6
COc1ccccc1N1CCN(S(=O)(=O)c2cccc3ccccc23)CC1 | 3.3*
COC(=O)c1ccc(N2C(=O)C3C4C=CC(CC4)C3C2=O)cc1 (stereo not drawn) | -0.19
CC(C)(O)C#Cc1ccc(/C=N/O)cc1 | 0.25
CCCCCC(=O)Nc1nc2c(s1)CCc1cc(OC)ccc1-2 | -4.1
N=C1C(c2nc3ccccc3s2)=C(O)CN1C1CCCCC1 | 3.1*
SMILES | Dicer processing
CCOC(=O)c1cc2c(N)c(C(=O)OCC)sc2nc1C(F)(F)F | -0.26
COc1cc([N+](=O)[O-])c(C)cc1Sc1ccc(C)cc1 | -0.13
Oc1ccc2ccccc2c1C1Nc2cccc3cccc(c23)N1 | -0.25
O=c1cc(-c2ccccc2)oc2ccc(-c3nn[nH]n3)cc12 | 0.08
O=C(O)c1ccc(COCOCc2ccc(C(=O)O)o2)o1 | 1.6
O=C(Cn1nnc(N2CCOCC2)n1)NNC(=S)Nc1ccc(F)cc1F | 0.13
Fc1ccc(CN2CCCN(Cc3ccc(F)cc3)C2c2ccc3c(c2)CCO3)cc1 | -0.74
O=C1CC(c2ccc(Cl)cc2)CC2=C1C(c1cccnc1)n1c(nc3ccccc31)N2 (stereo not drawn) | -0.56
CC(=O)CSc1nc(Nc2ccccc2)c2cnn(-c3ccccc3)c2n1 | 1.7
CC1(C)COCCN1C(=O)c1ccc(Cl)cc1 | -0.32
CCN(CC)CCn1c(NCc2ccncc2)nc2ccccc21 | 2.7
COc1ccc(/C(O)=C2/C(=O)C(=O)N(CCCN3CCOCC3)C23C(=O)N(C)c2ccccc23)cc1 (stereo not drawn) | 1.9
CSc1ccc(/C=C/c2noc(-c3ccccc3O)n2)cc1 | -1.9
CCOC(=O)c1cnc(-c2ccc(Cl)cc2)nc1-c1ccccc1 | -0.04
CN1CCN(Cc2c(O)ccc3c(=O)c(-c4ccccc4)c(C(F)(F)F)oc23)CC1 | 0.54
Nc1nnc(-c2nonc2N)s1 | -0.08
CCCCCCOC(=O)c1ccc(OC(=O)c2cncc(Br)c2)cc1 | 1.4
C/C(=N\N=C(/N)SCc1c(Cl)cccc1Cl)c1ccc(Cl)c(Cl)c1 | 0.06
CSc1nsc(SCC(=O)N2CCCc3ccccc32)n1 | -1.6
COc1ccc(C(C)=O)cc1COc1cc(C)nc2ccc(Cl)cc12 | -1.4
Clc1cccc(CSC2=NCCN2)c1 | -0.28
C=CCOc1ccc(C2C(C(=O)c3cc4ccccc4o3)=C(O)C(=O)N2CCN(C)C)cc1 (stereo not drawn) | 0.54
O=C1C(=O)N(CN2CCOCC2)c2ccc(Br)cc21 | -2.5
CCOC(=O)N1CCC(NC(=O)c2cc(C)cc(C)c2)CC1 | -0.17
Cc1ccc(OCCSc2nc3ncnc(N)c3[nH]2)c(C(C)C)c1 | 3.6*
SMILES | Dicer processing
CC(Oc1ccccc1F)C(=O)Nc1nc2ccc(S(C)(=O)=O)cc2s1 (stereo not drawn) | -0.69
CCSc1nnc2c(n1)OC(c1ccc(O)c(O)c1)Nc1ccccc1-2 (stereo not drawn) | 2.3
NS(=O)(=O)c1ccc(CNS(=O)(=O)Cc2ccccc2)cc1 | -0.27
CC(C)Oc1c(N2CCOCC2)c(=O)c1=O | 5.3*
N#C/C(=N\Nc1ccc(F)cc1)C(=O)c1ccccc1Cl | 0.3
CCOC(=O)NC1(NCC(C)C)Oc2ccccc2O1 | 6*
COc1ccc(-n2cc3c(=O)n(C)c(=O)n(C)c3c2)cc1 | 0.37
CCOC(=O)c1cc2nc(Nc3ccc(OC)cc3)sc2s1 | 3.3*
Cn1nnnc1SCC(=O)N1CCN(S(=O)(=O)c2ccccc2)C1 | 0.44
COc1cc(/C=N/NC(=O)c2cc(-c3ccccc3)sc2N)cc(OC)c1OC | -2.5
Cc1cccc(N=Nc2c(O)ccc3ccccc23)c1 | 2.2
CC(NC1CCS(=O)(=O)C1)C(=O)O (stereo not drawn) | 0.92
CC(C)(CC(=O)O)CC(=O)N1CCN(c2ccccn2)CC1 | 4.1*
O=C(CC1SC(=Nc2ccc(C3CCCCC3)cc2)NC1=O)Nc1ccc(C2CCCCC2)cc1 (stereo not drawn) | 0.93
CCOc1ccc(N2CC(C(=O)O)CC2=O)cc1 (stereo not drawn) | 0.38
Cn1c(=O)c2c(nc3n2CC(=O)N(CCc2ccccc2)C3)n(C)c1=O | -0.33
O=C(c1nn2c(c1Cl)NC(c1ccc(F)cc1)CC2C(F)(F)F)N1CCCCC1 (stereo not drawn) | 8.8
COc1ccc(NC(=O)C2=Cc3cccc(OC)c3OC2)cc1 | 3.8*
O=S(=O)(Nc1ccc(N2CCCCC2)cc1)c1cc(S(=O)(=O)c2ccccc2)cs1 | 5.3*
CCC(C)OC(=O)COc1ccc2c(=O)c(Oc3ccc(OC)cc3)coc2c1 (stereo not drawn) | -1.3
Cc1ccc(-c2nc(-c3ccc(OCC(F)(F)F)nc3)no2)cc1 | -1.4
CCN(CC)C(=O)c1cc2sccc2s1 | 3.1*
Cc1cccc(Nc2nc(-c3ccc(O)c(O)c3)cs2)n1 | 5.2*
COc1ccc(O)c(C2=NN3C(C2)c2cccc(OC)c2OC3c2ccccc2F)c1 (stereo not drawn) | 0.02
Cn1c(=O)n(C)c2cc(S(=O)(=O)Nc3ccc(C(=O)O)cc3)ccc21 | 0.33
O=c1[nH]c(=O)n(-c2ccc(F)cc2)c2c1CN(CCCc1ccccc1)CN2 | -1.4
CCn1c(SCC(=O)c2c(C)[nH]c3ccccc23)nnc1-c1ccco1 | 2.6
O=C1CC(NCC2CCCO2)C(=O)N1c1ccc(F)cc1 (stereo not drawn) | -2.5
Oc1c(-c2nc(-c3ccc(Cl)cc3Cl)cs2)sc2ccccc12 | -1.4
